# Shown are actives, neighbours in structure and some others; about 1.9% of the full set was active somewhere.
# 14-3-3 Bad PPI = inhibitors of 14-3-3 zeta/Bad binding, primary screen, biochemical, TR-FRET, bovine 14-3-3 zeta; 220,000 tested, 0.71% active; 14-3-3 protein zeta/delta (Bos taurus), P63103; inhibition, % at 21.7 µM; TR-FRET 14-3-3zeta/Dy647-pBad peptide displacement, 1 h;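 active = inhibition above about 70%, limit read from the data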;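 also: 0% = full 14-3-3 plus peptide FRET controls and 100% = background without 14-3-3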
# Target sequence (P63103 whole entry, looked up): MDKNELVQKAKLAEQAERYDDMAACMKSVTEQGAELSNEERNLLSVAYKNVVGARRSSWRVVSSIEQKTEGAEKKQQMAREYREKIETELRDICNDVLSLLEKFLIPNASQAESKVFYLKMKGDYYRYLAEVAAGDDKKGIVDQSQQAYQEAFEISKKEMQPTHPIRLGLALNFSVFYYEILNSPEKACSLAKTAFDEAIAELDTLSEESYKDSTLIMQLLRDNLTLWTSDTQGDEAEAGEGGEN
# Efa HMGR inh = inhibitors of E. faecalis class II HMGR, primary screen, biochemical, Enterococcus faecalis; HMG-CoA reductase (Enterococcus faecalis, mvaE); purified E. faecalis HMGR, NADPH absorbance 340 nm kinetic; inhibition, % at 10 µM; 190,000 tested, 0.41% active;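 active = inhibition above a set limit, the median over all tested compounds plus 3 SD, cut at about 9.5% in these data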;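 also: enzyme runs in reverse so mevalonate oxidation gives rising NADPH absorbance; 0% = complete reaction with DMSO and 100% = background rate lacking mevalonate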
# NCF1 inh = p47phox/p22phox peptide binding inhibitors, primary screen, biochemical, uHTS, NADPH oxidase regulatory subunit; fluorescence polarization, 2 h; inhibition, % at 24.7 µM; 220,000 tested, 0.53% active; AID 1274, 2008;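 active = inhibition above about 30%, limit read from the data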;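 also: 0% = p47phox with labelled peptide and 100% = labelled peptide alone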
# dFosB act = activators of delta FosB homodimer, primary screen, biochemical, fluorescence polarization, TAMRA-CDK5 oligo, single point; Protein FosB (Mus musculus), P13346; purified delta FosB; percent of positive-control signal above neutral wells; activation, % at 25 µM; 340,000 tested, 0.99% active; AID 493131, 2011;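 active = mean activation above about 17%, with every replicate also reaching it, limit read from the data, passing the limit was not always enough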
# Numbers without * were called inactive; x = not tested or not shown; [ ] = another dose, or the depositor's remark.
SMILES,14-3-3 Bad PPI,Efa HMGR inh,NCF1 inh,dFosB act
O=c1cc(-c2ccncc2)oc2c1ccc1ccccc12,x,x,x,-12
COc1cc(OC)cc(C(=O)NC(=S)Nc2ccc3oc(=O)ccc3c2)c1,x,x,x,-11
Cc1cc2c(=Cc3ccc(N(C)C)cc3)c3ccccc3n2[n+]1C,x,x,x,100*
COc1cc(NS(=O)(=O)c2ccc(F)cc2)c(OC)cc1NC(=O)C1CC1,5,-4,-1,x
COC(=O)c1cc2c(-c3ccccc3)cc3ccccn3c-2c1C(=O)OC,-35,0,53*,-15
CC(C)(C)C(=O)OCc1nc(-c2ccc(Cl)cc2)cs1,1,x,-10,4
COc1cccc(C(=O)NC(=S)Nc2ccc3oc(=O)ccc3c2)c1,1,-3,37*,-12
COc1ccc(C(=O)N2CCOC2CNC(=O)C(=O)NCc2ccc3c(c2)OCO3)cc1 (stereo not drawn),0,-5,x,0
CCCOc1ccc(-c2c(C(=O)N/N=C/c3ccsc3)nnn2-c2nonc2N)cc1,x,x,x,20.3*
O=C(CSc1nc2sc3c(c2c(=O)[nH]1)CCC3)NCCO,9,x,-7,2
Cc1cc(C)cc(N2C(=O)CCN(Cc3ccccc3)C2=O)c1,0,x,-2,2
Cc1cc(C)c2c(=O)[nH]c(SCC(=O)c3ccc(F)c(C)c3)nc2n1,46,-1,38*,-6
CN(C)c1ccc(C=c2c3ccccc3n3c2c2ccccc2[n+]3C)cc1,x,x,x,-259
COC(=O)CSc1nc2sc3c(c2c(=O)[nH]1)CCC3,-2,x,76*,-7
COC(=O)c1c(C)c2c(C)cc3ccccn3c-2c1C(=O)OC,1,-7,6,9
Cc1ccc(CNC(=O)C(=O)NCC2OCCN2C(=O)c2ccc3c(c2)OCO3)cc1 (stereo not drawn),0,-2,x,17*
COc1ccccc1NC(=O)Nc1nnc(CC(=O)Nc2ccccc2)s1,7,-5,-21,x
COCCn1nnnc1CN1CCN2CCCC2C1 (stereo not drawn),86*,-1,19,5
CCN(CC)CCNC(=O)C(=O)NCC1OCCN1C(=O)c1ccc2c(c1)OCO2 (stereo not drawn),-6,19*,1,x
Cc1cc(C(=O)CSc2nc(N)cc(=O)[nH]2)ccc1F,x,x,x,-7
Cc1ccc(-n2ncc(C(=O)N3CCN(C(=O)c4ccco4)CC3)c2C2CCN(C(=O)OC(C)(C)C)CC2)cc1C,x,x,x,-7
O=C(Oc1ccc(/C=N/NC(=O)c2ccccc2F)cc1)c1ccccc1,x,x,x,16.7*
COc1ccccc1NC(=O)Nc1nnc(CC(=O)Nc2ccccc2C)s1,-3,3,-7,26*
COc1cc(CCC(=O)Nc2ccc(Cl)c(C(F)(F)F)c2)cc(OC)c1OC,75*[fluorescence artefact?],0,-6,-6
Cc1cccc2sc(N(CCCN(C)C)C(=O)c3ccc(S(=O)(=O)N4CCc5ccccc5C4)cc3)nc12,x,x,x,62.2*
SMILES,14-3-3 Bad PPI,Efa HMGR inh,NCF1 inh,dFosB act
O=C1CC(=C(c2ccccc2)c2ccccc2)C(=O)N1CCCCN1CCN(c2ccccc2)CC1,76*,-6,-70,-3
O=C(NCC1CCCO1)C(c1cccs1)N(Cc1cccs1)C(=O)Cn1nnc(-c2cccs2)n1 (stereo not drawn),10,16*,-17,-6
c1ccc(CN(Cc2cccs2)C(c2cccs2)c2nnnn2C2CCCC2)cc1 (stereo not drawn),87*,1,-5,-4
O=C(NCC1CCCO1)C(c1cccs1)N(C(=O)Cn1nnc(-c2cccs2)n1)C1CCCC1 (stereo not drawn),-1,6,-48,-4
CC(C)(C)Nc1ncnc2c1cnn2-c1ccccc1,x,x,x,-8
CC(C)(C)n1nnnc1CN1CCN2CCCC2C1 (stereo not drawn),47,-11,-6,-2
CCOC(=O)Cc1nn(Cc2ccccc2)c(=O)c2ccccc12,-5,14*,-8,-6
c1coc(CN2CCN(C(c3cccs3)c3nnnn3C3CCCC3)CC2)c1 (stereo not drawn),77*,5,-14,-4
O=c1cc(-c2ccco2)oc2c1ccc1ccccc12,77*,-1,-19,-22
COc1cc(-c2noc(C)c2C(=O)NCCCN2CCCC2=O)cc(OC)c1OC,x,x,x,4
CC(=O)C(Cc1ccc(Cl)nc1)(Cc1ccc(Cl)nc1)C(C)=O,-3,10.0*,1,-6
c1ccc(CC2CCN(C(c3cccs3)c3nnnn3C3CCCC3)CC2)cc1 (stereo not drawn),-2,-3,-72,-10

# Screening results from PubChem.
